TGFb SMAD3 inh – TGF-b pathway inhibition; HepG2 CAGA-GFP TGF-b/SMAD3 reporter, GFP fluorescence, 18 h; TGF-beta stimulated, 500 pg/mL final; Potency, µM (highest dose often 46.1 µM), for inactives: at the top dose activity, negative = inhibition, most hits filed as inhibitors; 1.2% of 410,000 active; further: potency means the concentration at half of the fitted maximal effect; on the % scale 0 is the no-effect control and ±100 the full control effect; nearly all actives have a fitted effect of over 65% in size
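Using HEPG2 CAGA-GFP reporter cells at 1000 cells/well, we pinned test compounds, stimulated with recombinant TGF-beta (500 pg/mL final) and measured total well GFP after 18 h.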
TDP1 block – inhibitors of human tyrosyl-DNA phosphodiesterase TDP1. Q9NUW8. recombinant TDP1, AlphaScreen DNA substrate cleavage. Potency, µM (series often up to 130 µM), inactives show at the top dose activity change, negative = inhibition, usual class: inhibitors. 0.28% of 350,000 active. AID 485290; further: potency means the concentration at half of the fitted maximal effect; on the % scale 0 is the no-effect control and ±100 the full control effect; nearly all actives have a fitted effect of over 40% in size
Target sequence (Q9NUW8 whole entry, looked up): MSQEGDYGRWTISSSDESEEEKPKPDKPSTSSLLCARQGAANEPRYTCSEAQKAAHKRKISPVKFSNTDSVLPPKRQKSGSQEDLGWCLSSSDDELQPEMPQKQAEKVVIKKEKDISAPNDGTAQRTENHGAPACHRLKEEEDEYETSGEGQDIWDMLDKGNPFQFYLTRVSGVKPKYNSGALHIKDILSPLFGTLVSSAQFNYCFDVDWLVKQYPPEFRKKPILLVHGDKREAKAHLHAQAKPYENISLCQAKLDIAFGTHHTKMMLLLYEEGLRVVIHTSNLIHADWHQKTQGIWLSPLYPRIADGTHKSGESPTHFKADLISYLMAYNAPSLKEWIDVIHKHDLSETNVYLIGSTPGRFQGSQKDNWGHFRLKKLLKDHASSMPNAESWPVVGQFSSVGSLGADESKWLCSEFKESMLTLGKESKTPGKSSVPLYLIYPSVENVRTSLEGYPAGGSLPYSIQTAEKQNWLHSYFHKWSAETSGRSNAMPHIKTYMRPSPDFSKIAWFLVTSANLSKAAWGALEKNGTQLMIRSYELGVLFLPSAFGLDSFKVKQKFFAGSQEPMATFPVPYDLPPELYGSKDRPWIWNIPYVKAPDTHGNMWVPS
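Enzyme-compound mixtures sat 15 min at room temperature, followed by a 5 min reaction with 15 nM final substrate and 10 min with AlphaScreen beads. Recombinant human Tdp1 was used at 1 nM final.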
DT40 TDP1 CPT – DT40-hTDP1 cell growth loss with CPT. chicken DT40 Tdp1-/-;hTDP1 cells + 20 nM CPT, ATP luminescence, 48 h. Potency, µM (top dose mostly 46.2 µM), for inactives: top-dose activity change, negative = growth inhibition, usual class: inhibitors. 12% of 420,000 active. AID 686979; further: potency means the concentration at half of the fitted maximal effect; on the % scale 0 is the no-effect control and ±100 the full control effect; nearly all actives have a fitted effect of over 55% in size
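Chicken DT40 Tdp1-/- cells stably complemented with human TDP1 were seeded at 400 cells/well in medium containing 20 nM camptothecin, exposed to pin-transferred compounds, and grown at 37 °C for at least 48 hr. Viability was read as ATP luminescence.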
IL-1B inflam inh – inhibitors of inflammasome signaling (IL-1 beta secretion); THP-1 LPS/ATP IL-1B secretion, AlphaLISA, 16 h; hits give low values; activity change, % at 57.5 µM; 4.7% of 360,000 active; AID 743279; in the data active means activity change below about -50%; inconclusive means mostly about -30% to -49%; further: on the % scale 0 is the no-effect control and ±100 the full control effect
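THP-1 cells pretreated 1 hr with compounds (up to 57.5 uM final), then stimulated with LPS (250 ng/mL final) plus ATP (1.25 mM final); secreted IL-1B measured by AlphaLISA after 16 hr, decreased signal indicating inhibition.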
DT40 TDP1 no CPT – qHTS for Inhibitors of human tyrosyl-DNA phosphodiesterase 1 (TDP1): qHTS in cells in absence of CPT; DT40 Tdp1-/- hTDP1 cells, no CPT, ATP luminescence, 48 h; Potency, µM (highest dose often 46.2 µM), inactives show top-dose activity change, negative = growth inhibition, usual class: inhibitors; 15% of 420,000 active; further: potency means the concentration at half of the fitted maximal effect; on the % scale 0 is the no-effect control and ±100 the full control effect; nearly all actives have a fitted effect of over 55% in size
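Growth kinetics read by CellTiter-Glo luminescence after ≥48 hr at 37 °C. Cells: DT40 Tdp1-/- stably carrying human TDP1, 400 per well, compound exposure in the absence of CPT (DMSO vehicle).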
HepG2 viability – HepG2 cytotoxicity, counter-screen for TGF-b inhibitors | Potency, µM (doses to about 46.1 µM), inactives show top-dose activity change, negative = cytotoxicity, most hits filed as cytotoxic | 0.76% of 410,000 active | HepG2 CAGA-GFP viability, ATP luminescence, 18 h | AID 588856; further: potency means the concentration at half of the fitted maximal effect
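CellTiter-Glo luminescence gave cytotoxicity after 18 hours at 37 degrees C. The cells were HepG2 CAGA-GFP in 1% FBS DMEM, stimulated with 500 pg/mL TGF-beta after compound addition. %Activity was normalised to no-cell wells (complete cell-killing) and DMSO (no toxicity), and curves were fitted and classified.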
The depositor's hits bear a star; ? = inconclusive; . = no result given; [ ] = remark or other dose. In the library only some 18% were active in any assay of this set; here they are far more common. Unless noted, the call rests on the fitted dose curve; in most records, active means well fitted curve in the direction sought with a large enough effect; inconclusive means small, poorly fitted or top-dose-only effect, or another doubt; inactive means no such curve, though single readings can be large; an effect the other way counts as inactive or inconclusive.

SMILES | TGFb SMAD3 inh | TDP1 block | DT40 TDP1 CPT | IL-1B inflam inh | DT40 TDP1 no CPT | HepG2 viability
COC(=O)CS(=O)(=O)c1ccsc1C(=O)Nc1ccc(F)c(F)c1 | -1% | -2% | 12% | -10 | -1% | 2%
CCCCn1c(=O)c(CCC(=O)OCC(=O)Nc2cccc3ccccc23)nc2ccccc21 | 22% | 3% | -1% | 17 | ? | 18%
COc1cc(-c2noc(C)c2-c2ccc(N(C)C)nc2)cc(OC)c1OC | ? | . | 0.13µM* | 81 | 0.037µM* | -20%
Cc1ccc(S(=O)(=O)N/N=C\c2cn(-c3ccccc3)nc2-c2ccccc2)cc1 | -28% | 9% | 2% | -8 | -3% | 1%
Nc1ccc(-c2n[nH]c(=O)c3ccccc23)cc1N | 4% | 4% | 0.46µM* | 23 | ? | 16%
CC(NC(=O)CCNS(=O)(=O)c1cccc2nonc12)c1ccccc1 (configuration not stated) | -22% | 6% | -2% | 7 | -16% | -15%
O=C(NCC1CCCO1)c1cc([N+](=O)[O-])ccc1Cl (configuration not stated) | 12% | 3% | -15% | -17 | -10% | -5%
c1ccc(-n2nnnc2Oc2ccc(-n3ccnc3)cc2)cc1 | -12% | 8% | -13% | -64* | -9% | 3%
Clc1ccc(C2[C@H]3CN(Cc4cccnc4)[C@H](c4ccccc4)C34CC2(c2ccccc2)C4)cn1 (some centres not stated) | ? | 13% | ? | 42 | ? | -14%
CC(C)C(=O)NCCc1nc(-c2ccccc2Cl)no1 | 0% | . | -6% | 5 | -13% | 0%
Cc1cccc(C)c1NC(=O)c1c[nH]c2ccccc12 | 0% | . | 18µM* | -21 | 26µM* | -10%
CC(C)(O)CCc1c(-c2ccc(O)cc2O)oc2c3c(cc(O)c2c1=O)OC(C)(C)C=C3 | ? | . | 12µM* | -14 | 16µM* | -103%
O=C(NCCCN1CCN(c2ccc(F)cc2)CC1)c1sc2ncccc2c1-n1cccc1 | ? | 7% | 16µM* | . | ? | -27%
NS(=O)(=O)c1ccc(N=Nc2ccc(O)c3ncccc23)cc1 | 8.9µM* | . | 2.6µM* | 60 | 2.3µM* | 6.3µM*
Cc1cc(Cl)ccc1OCc1cc(=O)n2c3c(sc2n1)CCCC3 | 10% | 1% | 0% | . | 0% | 1%
COc1ccc(/C=C2/SC(=S)N(CCCC(=O)Nc3ccc(O)cc3)C2=O)cc1 | ? | . | ? | -17 | ? | -20%
CC(=O)Nc1ccc(S(=O)(=O)NCC(=O)OCC(=O)N2CCCCCC2)cc1 | -10% | 1% | 3% | 16 | -2% | -23%
COC(=O)C1=C(C)N(Cc2ccc(C)cc2)C(=O)/C1=C\c1cc(OC)c(OC)c(OC)c1 | ? | 9% | ? | -79* | 21µM* | 16µM*
Cc1ccc(-n2nc3c(=O)n(CCCC(=O)NCc4ccccc4Cl)nc(C)c3c2C)cc1 | -30% | 0% | ? | -9 | 18µM* | -28%
c1ccc2c(N3CCOCC3)nc(-c3ccncc3)nc2c1 | 17% | 5% | ? | ? | 15µM* | -33%
CC(=O)Nc1ccc(S(=O)(=O)NC2(C(F)(F)F)C(=O)Nc3c2c(=O)[nH]c(=O)n3Cc2cccnc2)cc1 (configuration not stated) | 20% | -5% | 14% | 11 | -4% | 2.8µM*
O=C(Nc1ccc(Cl)c(Cl)c1)N1CCC(c2ccccc2)C1 (configuration not stated) | ? | -2% | ? | . | 21µM* | -27%
CCc1ccc(N2C(=O)N(CC(=O)C(C)(C)C)c3ccccc3S2(=O)=O)cc1 | -13% | 6% | 13µM* | . | 21µM* | -30%
CCOc1ccc(N(CC(=O)N2CC=C(c3ccccc3)CC2)S(=O)(=O)c2c(C)noc2C)cc1 | 0% | 3% | ? | -7 | ? | 5%
CCOC(=O)N1CCc2c(sc3c2c(=O)n(CCc2ccccc2)c(=O)n3CC(=O)Nc2ccccc2C)C1 | -21% | 6% | 8.2µM* | . | 8.2µM* | -23%
SMILES | TGFb SMAD3 inh | TDP1 block | DT40 TDP1 CPT | IL-1B inflam inh | DT40 TDP1 no CPT | HepG2 viability
Cn1nccc1C(=O)N1CCCC(C(=O)c2cccc3ccccc23)C1 (configuration not stated) | -8% | 5% | ? | -14 | 23µM* | -11%
COc1ccc2sc(-c3ccc(SC)cc3)c(C#CC(C)(C)O)c2c1 | ? | -4% | ? | -10 | ? | -41%
CCOC(=O)CNc1c(-c2ccc(Cl)cc2)nc2cnccn12 | 0% | -9% | 6% | 16 | -5% | -3%
Cc1ccc(S(=O)(=O)NCC(NCc2ccc(F)cc2)c2ccccc2)cc1 (configuration not stated) | -4% | -12% | ? | 2 | ? | -6%
CC(C)Cn1c(/C=C/c2ccco2)nc2ccccc21 | -24% | 8% | ? | -17 | ? | -28%
COc1ccc(NC(=O)CN(C)C(=O)c2cc(-c3ccccc3)nc3ccccc23)cc1 | -13% | . | ? | ? | 15µM* | 21%
O=C(C1CCCCC1)N(Cc1cccnc1)c1nc2c(F)cc(F)cc2s1 | 22µM* | 5% | 21µM* | . | 15µM* | -36%
CCOCCCNC(=O)c1oc2ccc3c(c2c1C)C(O)CC(C)(C)O3 (configuration not stated) | 0% | . | -29% | -24 | -21% | 2%
COc1ccc(-c2nc3ccc(NC(=O)COC(C)=O)cc3c(=O)n2Cc2ccccc2)cc1COc1ccc(NC(C)=O)cc1 | . | ? | ? | . | 11µM* | .
Cc1cccc2c(=O)c(Br)c(C)n(Cc3ccccc3)c12 | -1% | 4% | -10% | 29 | -10% | -3%
COc1ccc(S(=O)(=O)N2CCN(c3cnccn3)CC2)cc1OC | -7% | 2% | ? | ? | ? | -23%
O=C(c1ccccc1Br)N1CCN(c2ccccc2)CC1 | 35% | 4% | -17% | -10 | -12% | -7%
N/C(Cc1ccc(Cl)cc1)=N\OC(=O)Cc1ccc([N+](=O)[O-])cc1 | ? | 3% | ? | -103* | ? | -8%
CCN(CC(=O)Nc1c(F)cccc1F)C(=O)c1cccc(S(=O)(=O)N(C)c2ccccc2)c1 | -5% | . | 13µM* | -5 | 15µM* | -14%
CC(=O)N(CCC(Cc1ccccc1)c1ccc2c(c1)OCO2)Cc1ccccc1F (configuration not stated) | 2% | -3% | ? | -4 | ? | -10%

Compound activity: PubChem, National Center for Advancing Translational Sciences (NCATS)
